# Data reported in PubChem BioAssay AID652175 (National Center for Advancing Translational Sciences (NCATS), 2013).
# Records with an inconclusive call do not appear. Unmarked numbers belong to inactive results. Active and inactive are the calls of the source. Calls follow the shape of the dose curve; as a rule, active = well fitted inhibition curve with a large enough effect; inconclusive = small, poorly fitted or top-dose-only effect; inactive = no such curve, though single readings can be large or run the other way.
# Experiment: qHTS Assay for Lipid Storage Modulators: S3 Assay against Probe and Analogs
# Conditions: Drosophila S3 cells, BODIPY lipid droplet fluorescence, 18-24 h, oleic acid added to induce droplets; series mostly up to 46.1 µM; activity, negative = lipid storage inhibition: at the top concentration
# Excerpt: Storing lipids as a reservoir for energy or the anabolism of elementary metabolites is a common feature of probably all cells and is conserved from bacteria to humans. The universal cellular lipid storage organelle is the so-called lipid storage droplet (LD). Although ubiquitous, LDs share a simple structure composed of a hydrophobic core that harbors the storage lipids, which is shielded by a droplet-specific phospholipid monolayer to which proteins are attached. The current model of LD biogenesis involves an incorporation of the lipid core into the membrane leaflets of the endoplasmic reticulum (ER) followed by a subsequent budding-like maturation of a LD, which ultimately pinches off. Once released, LD volume can increase by localized lipogenesis or fusion of existing droplets. Storage lipids are re-mobilized enzymatically by lipase activity. Lipase regulation in the adipocyte is heavily studied and involves multiple components including catecholamine signaling, the LD-associated proteins Perilipin and comparative gene identification-58 (CGI-58) and at least two lipases named hormone sensitive lipase (HSL) and adipocyte triglyceride lipase (ATGL). LD regulation outside of the adipocyte is poorly understood and only few components are known. However, there is an urgent need to learn more about ectopic fat depots as mislocalized storage of lipids, for example in the liver or muscle, is an eminent health problem associated with insulin resistance or the metabolic syndrome. We developed a laser-scanning cytometer assay to enable 1,536-well screening and combined the results of the small molecules screen with an RNAi database based on lipid storage. In this assay we tested analogs of the probe against the original qHTS assay, which involved drosophila melanogaster cells (S3), to see if these small molecules could disrupt lipid storage. NIH Molecular Libraries Probe Production Centers Network [MLPCN] NIH Chemical Genomics Center [NCGC] MLPCN Grant: MH085686 Assay Submitter (PI): Mathias Beller, Max-Planck-Institut fur Biophysikalische Chemie
# qHTS was performed with embryonic Drosophila S3 cells (Bloomington Drosophila Genomics Resource Center [DGRC]). We dispensed 4 uL of cells at 1.25 x 10^6 cells/mL into LoBase Aurora COC 1,536-well plates (black walled, clear bottom) with a bottle-valve solenoid-based dispenser (Aurora) to obtain 5,000 cells/well. Triacsin C (Sigma-Aldrich T-4540), an inhibitor of long-chain fatty acyl CoA synthetase that blocks synthesis of triglycerides, was used as a positive control for lipid under-storage. A total of 23 nL of compounds dissolved in DMSO at different concentrations were transferred to the assay plates using a Kalypsys pin tool equipped with a 1,536-pin array containing 10-nL slotted pins (FP1S10, 0.457-mm diameter, 50.8 mm long; V&P Scientific). The final DMSO concentration was 0.46%. One microliter of oleic acid at 400 uM (Calbiochem, #4954) was added to induce lipid droplet formation in the cells, and the plates were lidded with stainless steel rubber gasket lined lids containing pinholes. After 18-24 h incubation at 25 0C and 95% humidity, 4 uL of the BODIPY lipid dye 493/503 (1:2000, Molecular Probes) and the Cell Tracker Red CMTPX dye (Life Technologies, # 34552) were added to the wells to stain lipid droplets and enumerate cell number, respectively. Fluorescence was detected by excitation of the fluorophores with a 488-nm laser on an Acumen Explorer (TTP Lab Tech). The total intensity in channel 1 (500-530 nm) reflected lipid droplet accumulation. Cells were detected using channel 3 (575-640 nm) with 5-um width and 100-um depth filters. The ratio of the total intensity in PMT channel 1 over total intensity of channel 3 was also calculated. Percent activity was computed relative to an internal control (100% inhibited lipid droplet deposition due to the presence of 20 uM Triacsin C), which was added to 32 wells/plate.
Compound,"activity, negative = lipid storage inhibition",Potency
CCOc1ccc(CCNC(=O)c2cc3ccncc3n2Cc2cccc(C)n2)cc1OCC,-100%,
CCOc1ccc(CCNC(=O)c2cc3ccccc3n2Cc2ccccn2)cc1OCC,,118 nM (active)
CCOc1ccc(CCNC(=O)c2cc3ccccc3n2CCN2CCOCC2)cc1OCC,-100%,
CCOc1ccc(CCNC(=O)c2cc3sccc3n2CCN(C)C)cc1OCC,,2350 nM (active)
CCOc1ccc(CCNC(=O)c2cc3cnccc3n2Cc2cccc(C)n2)cc1OCC,-27.6%,
CCOc1ccc(CCNC(=O)c2ccccc2)cc1OCC,33.3%,
CCOc1ccc(CCNC(=O)c2ccc(Oc3ccccc3)cc2)cc1OCC,43.3% [at 38.8 µM],
CCOc1ccc(CCNC(=O)c2cc3ccccc3n2Cc2cccc(C)c2)cc1OCC,,3.3 nM (active)
CCOc1ccc(CCNC(=O)c2cc3ccccc3n2Cc2cccc(C)n2)cc1OCC,,13.2 nM (active)
CCOc1ccc(CCNC(=O)c2cc3sccc3n2Cc2ccc(F)cc2F)cc1OCC,,16.6 nM (active)
CCOc1ccc(CCNC(=O)c2ccc(C(=O)c3ccccc3)cc2)cc1OCC,46.7%,
